Hits are enriched below; roughly 4.3% of the tested compounds scored in any of these assays.
HSF-1 act: HSF-1 activators, primary screen, NIH3T3-HGL cells, MG132 stress, luminescence, single point; NIH3T3-HGL HSF-1 luciferase reporter, 8 h; 100% = twice DMSO control signal; activation, % at 9 µM; hit rate 1.7% among 300,000; AID 504408, 2011;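 active = mean replicate activation of at least 50% with a set share of replicates each reaching 50%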;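 note: 0% = median of the neutral control wells and 100% = twice that signal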
Wnt act: Wnt/beta-catenin pathway activators, primary screen, cell-based, plate reader, single point; activation, % at 9.35 µM; hit rate 1.2% among 300,000; Wnt/beta-catenin reporter cell assay, activator; AID 743398, 2014; in the data active = activation above about 30%, passing the limit was not always enough;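 note: 0% = neutral control wells and 100% = positive control wells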
MITF TRPM1 HTS: activators of MITF-driven TRPM1 promoter reporter, primary screen, cell-based, SK-MEL-5, luciferase, single point. hit rate 0.75% among 300,000. activation, % at 12.5 µM. SK-MEL-5 TRPM1-promoter luciferase, 24 h; % of positive control, neutral wells = 0. AID 588334, 2011;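 active = mean activation of at least 80% with every replicate also reaching 80%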;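 note: 0% = neutral control wells and 100% = parthenolide positive control wells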
HSF1 inh: HSF1 inhibitors in luciferase reporter cells, primary screen, cell-based, NIH3T3, luminescence | NIH3T3-HGL HSE-luciferase, MG132-induced, luminescence 8 h; hits give low values | activity change, negative = inhibition, % at 7.5 µM (by protocol) | hit rate 0.77% among 300,000;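 active = more than half of replicate wells show activity change below -50%, luminescence cut by over half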;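 note: luciferase reports HSF-1 transcriptional activity via heat shock element; 0% = median of DMSO wells and -100% = zero luminescence signal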
SMARCA2 activ: SMARCA2 (BRM) function activators, primary screen, cell-based, luminescence, high throughput; MG213 cells, MMTV-luciferase reporter, dexamethasone, overnight; activation, % at 9.1 µM; hit rate 1% among 370,000; in the data active = activation above about 7.8%;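 note: 0% = vehicle wells and 100% = reference activator wells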
esBAF inh: Bmi1 luciferase reporter increase in mESCs, primary screen, esBAF inhibitor project, mouse ES cells, Bmi1 luciferase knock-in, single point; 24 h; 100% = twice the neutral-well signal; reporter increase, % at 12.5 µM; hit rate 2% among 350,000; AID 602393, 2012; in the data active = activation above about 40%;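 note: 0% = median of the plate's neutral control wells and 100% = double that signal; a rise in the Bmi1 reporter signal indicates esBAF inhibition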
SMARCA2 act conf: SMARCA2 (BRM) function activators, confirmation, cell-based, luminescence, triplicate. shares compounds with SMARCA2 activ. activation, % at 9.1 µM. hit rate 30% among 3,500. AID 652260, 2013. MG213 cells, MMTV-luciferase with dexamethasone, overnight; MG213 cells expressing E1A, Rb sequestered; DMSO wells 0%, reference activator 100%;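 active = activation above its plate's cutoff, the mean activation of tested wells plus 3 SD, cut at about 7.9% in these data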
VP16 Luc act: GAL4-VP16 luciferase reporter activation, counter-screen for SMARCA2 (BRM) activator project, cell-based, pG5luc, luminescence, high throughput; hit rate 41% among 3,500; HEK293 GAL4-VP16 pG5luc reporter; scaled: DMSO wells 0%, SAHA wells 100%; shares compounds with SMARCA2 activ; activation, % at 9.1 µM;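 active = activation above the solvent-only control well mean plus 3 SD, averaged across control plates, cut at about 5.2% in these data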
* = called active by the depositor; ! = repeats disagree.

For O=C(COC(=O)c1cccc(O)c1)c1ccccc1 the results were HSF-1 act inconclusive, Wnt act 53*, MITF TRPM1 HTS 79, HSF1 inh 25, SMARCA2 activ 8.5*, esBAF inh 39, SMARCA2 act conf 13* and VP16 Luc act 4.
Screening CCC(=O)Nc1ccc2c(c1)OC[C@@H](C)N(Cc1ccccc1OC)C[C@@H](C)[C@@H](OC)CN(C)C2=O returned esBAF inh -3.
`CCC(=O)Nc1ccc2c(c1)C(=O)N(C)[C@@H]1CC[C@@H](CC(=O)N3CCCCC3)O[C@H]1CO2` gave esBAF inh 11.
For Cc1ccccc1Oc1cc(-n2ncc(Cl)c(Cl)c2=O)ncn1 the results were Wnt act -13, MITF TRPM1 HTS -93, SMARCA2 activ 11*, SMARCA2 act conf -15 and VP16 Luc act 2.
For O=C(/C(=C/O)N=Nc1ccccc1)c1ccc(Cl)cc1 the results were HSF-1 act -24, Wnt act -2, MITF TRPM1 HTS -13, HSF1 inh -22 and SMARCA2 activ 7.
`COc1ccc(NC(=O)Nc2ccc3c(c2)CC(=O)N([C@@H](C)CO)C[C@H](C)[C@@H](CN(C)C(=O)Nc2ccccc2)O3)cc1` gave esBAF inh -2.
Screening C[C@@H]1CN([C@@H](C)CO)C(=O)c2cc(NC(=O)Nc3cccc4ccccc34)ccc2O[C@H]1CN(C)Cc1ccncc1 returned esBAF inh -1.
Screening C(=NN=C(NN=Cc1cccs1)NN=Cc1cccs1)c1cccs1 returned Wnt act -6, MITF TRPM1 HTS 9, SMARCA2 activ 12*, esBAF inh 27, SMARCA2 act conf -2 and VP16 Luc act 5.
`CCC(=O)Nc1ccc2oc(-c3cccc(C)c3)nc2c1` gave MITF TRPM1 HTS -9, SMARCA2 activ 0 and esBAF inh -45.
Screening Cc1ccc(/C=C\c2nccc3c2[nH]c2ccccc23)cc1 returned HSF-1 act 12, Wnt act -4, MITF TRPM1 HTS 11, HSF1 inh 17, SMARCA2 activ 10*, esBAF inh 55*, SMARCA2 act conf 8 and VP16 Luc act 8.1*.
`CNC[C@@H]1OCCCC[C@@H](C)Oc2ccc(NC(=O)Nc3ccc(C(F)(F)F)cc3)cc2C(=O)N([C@H](C)CO)C[C@@H]1C` gave esBAF inh -3.
O=C(Nc1cccc(C(=O)O)c1)Nc1ccccc1Cl was read as HSF-1 act -38, Wnt act -1, MITF TRPM1 HTS -47, HSF1 inh -38 and SMARCA2 activ 5.
`CN(C)c1ccc(Cl)c(NC(N)=S)c1` gave Wnt act 0, SMARCA2 activ 8.2*, esBAF inh 6, SMARCA2 act conf -2 and VP16 Luc act 0.
`CCCNC(=O)N(C)C[C@@H]1Oc2cc(C#Cc3ccccn3)ccc2S(=O)(=O)N([C@@H](C)CO)C[C@@H]1C` gave esBAF inh 5.
Screening Cc1nnc(N2C(=O)c3cccc4c([N+](=O)[O-])ccc(c34)C2=O)s1 returned HSF-1 act 40, Wnt act -2, MITF TRPM1 HTS -10, HSF1 inh 36, SMARCA2 activ 22*, esBAF inh -1, SMARCA2 act conf -16 and VP16 Luc act 15*.
Screening COc1cccc(S(=O)(=O)N2C[C@@H](O)COC[C@@H]3O[C@@H](CC(=O)NCCCN4CCOCC4)CC[C@H]32)c1 returned esBAF inh -3.
For CCCCc1ccc(NC(=O)CC(C)C)cc1 the results were HSF-1 act 1, Wnt act -10, MITF TRPM1 HTS 62, HSF1 inh 2, SMARCA2 activ 9.7*, esBAF inh 48*, SMARCA2 act conf 4 and VP16 Luc act 4.
`CCCOc1ccc(NC(=O)C2CC(=O)N3CCCN=C3S2)cc1` (stereo unspecified) gave HSF-1 act 12, MITF TRPM1 HTS 8, HSF1 inh 6, SMARCA2 activ -1 and esBAF inh 5.
`C/C(N)=C(/C#N)C(=O)CSc1nnc(Nc2cccc(C)c2)s1` gave HSF-1 act 56*, Wnt act -5, MITF TRPM1 HTS 73, HSF1 inh 30, SMARCA2 activ 8.3*, esBAF inh 60*, SMARCA2 act conf 7 and VP16 Luc act 6.2*.
`Cc1ccc(-n2ncc3c2ncn2c(C)nnc32)cc1C` gave Wnt act inconclusive, MITF TRPM1 HTS inconclusive, SMARCA2 activ 9.0*, esBAF inh 39, SMARCA2 act conf 6 and VP16 Luc act 10*.
Cn1c(=O)c2cc(S(=O)(=O)NC(C(=O)Nc3cccnc3)c3ccccc3)ccc2n(C)c1=O (stereo unspecified) was read as Wnt act -5, SMARCA2 activ 10*, esBAF inh -8, SMARCA2 act conf 0 and VP16 Luc act -2.
`O=C(Nc1ccc(F)cc1)c1cnccn1` gave Wnt act -3, SMARCA2 activ 8.7*, esBAF inh 6, SMARCA2 act conf 2 and VP16 Luc act 2.
Cc1ccc(S(=O)(=O)N(C)C[C@H]2OCCCC[C@H](C)Oc3ccc(NS(=O)(=O)c4ccc(F)cc4)cc3C(=O)N([C@H](C)CO)C[C@H]2C)cc1 was read as esBAF inh 1.
`Cn1nc(/C=C/c2ccccc2)ccc1=O` gave HSF-1 act 13, Wnt act 12, MITF TRPM1 HTS 23, HSF1 inh 12, SMARCA2 activ 8.9*, esBAF inh 25, SMARCA2 act conf 3 and VP16 Luc act 5.
